# Results from PubChem BioAssay (EPA / NIEHS).
# Active and inactive are the calls of the source. The calls were made as follows: active = hit-call score of the fitted dose curve at least 0.9, where 1 is the maximum; inactive = score below 0.9.
# Tests used:
# [1] = APR_HepG2_CellCycleArrest_24hr: Apredica 24-hour HepG2 Assay for Cell Cycle Arrest (AID 2282905); details: imaging, actives raise or lower the signal;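 also: cell cycle arrest scored as ratio of 2N to 4N nuclear DNA content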
# Outline: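 Compounds (0.39 to 200 uM, final DMSO 0.5% v/v) are applied to HepG2 cells for 24 hours; cells are then fixed, permeabilized and nuclei labeled with Hoechst 33342. Automated imaging measures DNA content, and activity is fitted in both directions against DMSO.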
# [2] = APR_HepG2_NuclearSize_24hr: Apredica 24-hour HepG2 Assay for Nuclear Size (AID 2282907); details: high-content imaging, actives raise or lower the signal
# Outline: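 Nuclear size is measured by fluorescence high-content imaging of Hoechst-labelled HepG2 nuclei after 24 hr of treatment (0.39–200 uM, 0.5% DMSO). Cells are fixed in 3.7% formaldehyde before staining, and DMSO serves as the baseline for bidirectional curve fitting.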
# [3] = APR_HepG2_CellLoss_24hr: Apredica 24-hour HepG2 Assay for Cell Loss (AID 2282908); details: high-content imaging;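 as to AC50: fit in both directions so a hit may be cell loss or gain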
# Outline: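 Nuclear count serves as the viability measure: treated cells are fixed, permeabilized and labelled with Hoechst 33342, and six images per well are analysed to identify valid nuclei. Doses span 0.39–200 uM, and activity in either direction is scored against DMSO.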
# [4] = APR_HepG2_MicrotubuleCSK_24hr: Apredica 24-hour HepG2 Assay for Microtubule CSK Stabilty (AID 2282909); details: HepG2 microtubule cytoskeleton imaging, actives raise or lower the signal
# Outline: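 Compounds were applied to HepG2 cells for 24 hours across 0.39–200 uM in duplicate, with final DMSO at 0.5% v/v. Fixed, permeabilized cells were labeled for alpha-tubulin and nuclei, and tubulin fluorescence was quantified by imaging, fitted bidirectionally against DMSO.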
# [5] = APR_HepG2_MitoticArrest_24hr: Apredica 24-hour HepG2 Assay for Mitotic Arrest (AID 2282910); details: high-content imaging, actives raise or lower the signal
# Outline: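 High-content imaging of fixed HepG2 cells labeled with Hoechst 33342 and anti-phospho-histone H3, after 24 h treatment. Ten concentrations 0.39 to 200 uM in duplicate, final DMSO 0.5%; changes fitted both directions relative to DMSO.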
# [6] = APR_HepG2_MitoMass_24hr: Apredica 24-hour HepG2 Assay for Mitochondrial Mass (AID 2282912); details: high-content imaging, actives raise or lower the signal
# Outline: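 After 24 hr of treatment at 0.39 to 200 uM, HepG2 cells take up 250 nM MitoTracker Red CMXRos for 30 min and are then fixed with 3.7% formaldehyde. Per-well images are quantified, and any change in either direction is scored against solvent.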
# [7] = APR_HepG2_CellCycleArrest_72hr: Apredica 72-hour HepG2 Assay for Cell Cycle Arrest (AID 2282914); details: high-content imaging, actives raise or lower the signal
# Outline: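 Read-out is Hoechst-stained nuclear DNA content measured by automated fluorescence imaging (20x, six images per well), fitted in both directions relative to DMSO. Human HepG2 liver cells received 0.39–200 uM compound for 72 hr at 0.5% v/v DMSO.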
# [8] = APR_HepG2_CellLoss_72hr: Apredica 72-hour HepG2 Assay for Cell Loss (AID 2282915); details: high-content imaging
# Outline: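 Cell number comes from Hoechst 33342-labelled nuclei, imaged at 20x after 3.7% formaldehyde fixation. Dosing was 0.39–200 uM, ten concentrations in duplicate, 0.5% DMSO final, for 72 h. Bidirectional fit relative to DMSO baseline.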
# [9] = APR_HepG2_MitoMembPot_72hr: Apredica 72-hour HepG2 Assay for Mitochondrial Membrane Potential (AID 2282917); details: imaging, actives raise or lower the signal
# Outline: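 Membrane potential read by MitoTracker Red CMXRos (250 nM, 30 min, pre-fixation) fluorescence imaging of HepG2 after 72 hr exposure. Ten concentrations, 0.39–200 uM, duplicate wells, 0.5% DMSO; fitted in both directions against DMSO baseline.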
# [10] = APR_HepG2_MitoticArrest_72hr: Apredica 72-hour HepG2 Assay for Mitotic Arrest (AID 2282918); details: high-content imaging, actives raise or lower the signal
# Outline: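 Read-out is phospho-histone H3 immunofluorescence with Hoechst nuclear segmentation, imaged at 20x. Human HepG2 liver cells received ten concentrations (0.39–200 uM, final DMSO 0.5% v/v) for 72 hr before fixation. Gain or loss of signal was fitted relative to DMSO.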
# [11] = APR_HepG2_MicrotubuleCSK_72hr: Apredica 72-hour HepG2 Assay for Microtubule CSK Stabilty (AID 2282919); details: HepG2 microtubule cytoskeleton, high-content imaging, actives raise or lower the signal
# Outline: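 High-content imaging of alpha-tubulin staining in fixed HepG2 cells after 72 hr treatment with ten concentrations from 0.39 to 200 uM (0.5% DMSO). Fitting was bidirectional against DMSO; taxol served as positive control.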
# [12] = APR_HepG2_P-H2AX_24hr: Apredica 24-hour HepG2 Assay for H2AX Phosphorylation (AID 2282920); details: high-content imaging, actives raise or lower the signal
# Outline: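 HepG2, 24 hr, cpd 0.39–200 uM (10 conc, duplicate), DMSO 0.5% v/v final. Fix 3.7% formaldehyde, Triton X-100 permeabilize, anti-phospho-H2A.x 1:200 + Hoechst 2 ug/mL. Imaged, bidirectional fit vs DMSO.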
# [13] = APR_HepG2_StressKinase_72hr: Apredica 72-hour HepG2 Assay for Stress Kinase (AID 2282921); details: HepG2 stress kinase (phospho-c-Jun) imaging, actives raise or lower the signal
# Outline: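 After a 72 h compound treatment spanning 0.39 to 200 uM, formaldehyde-fixed cells are labelled for phosphorylated c-Jun and nuclei, imaged by automated fluorescence microscopy, and activity is fitted in both directions relative to DMSO controls.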
# [14] = APR_HepG2_StressKinase_24hr: Apredica 24-hour HepG2 Assay for Stress Kinase (AID 2282922); details: HepG2 stress kinase (phospho-c-Jun) imaging, actives raise or lower the signal
# Outline: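 High-content imaging of phospho-c-Jun immunofluorescence in fixed, permeabilized HepG2 cells after 24 h dosing. Ten concentrations, 0.39 to 200 uM, run in duplicate at 0.5% v/v DMSO; gain or loss of signal versus DMSO.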
# [15] = APR_HepG2_MitoMass_72hr: Apredica 72-hour HepG2 Assay for Mitochondrial Mass (AID 2282924); details: high-content imaging, actives raise or lower the signal;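 also: MitoTracker Red CMXRos stain intensity per cell imaged as mitochondrial mass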
# Outline: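 Readout is imaged MitoTracker Red (250 nM, 30 min, pre-fixation) signal, fitted bidirectionally against DMSO baseline. Human HepG2 liver cells received compound 0.39–200 uM in duplicate for 72 hr, final DMSO 0.5%.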
# [16] = APR_HepG2_NuclearSize_72hr: Apredica 72-hour HepG2 Assay for Nuclear Size (AID 2282925); details: high-content imaging, actives raise or lower the signal
# Outline: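 Nuclear size was read by high-content imaging of Hoechst 33342 stain after formaldehyde fixation. Compounds ran 72 h on HepG2 at 0.39 to 200 uM, with final DMSO 0.5% v/v. Curves fitted both directions relative to DMSO control.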
# [17] = APR_HepG2_p53Act_24hr: Apredica 24-hour HepG2 Assay for p53 Activation (AID 2282913); details: high-content imaging, actives raise or lower the signal;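 also: p53 protein immunofluorescence averaged per cell in HepG2 with Hoechst nuclei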
# Outline: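 Human HepG2 liver cells; 24 hr cpd treatment, 0.39–200 uM, 0.5% DMSO final. Fixed in 3.7% formaldehyde, permeabilized with 0.5% Triton X-100, stained with anti-p53/Cy5 plus Hoechst 33342. Six images per well at 20x; gain or loss vs DMSO.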
# [18] = APR_HepG2_P-H2AX_72hr: Apredica 72-hour HepG2 Assay for H2AX Phosphorylation (AID 2282916); details: imaging, actives raise or lower the signal;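 also: phospho-histone H2A.x immunostain intensity per cell marking DNA damage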
# Outline: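 Human hepatoma HepG2 cells are dosed across ten concentrations (0.39 to 200 uM, 0.5% v/v DMSO) and incubated 72 hr. Phospho-histone H2A.x is then detected by antibody staining alongside c-Jun and Hoechst, and quantified by automated fluorescence imaging.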
compound,measurement,setting,value
Cc1occc(=O)c1O,outcome,[1],inactive
same,outcome,[2],inactive
same,outcome,[3],inactive
same,outcome,[4],inactive
same,outcome,[5],inactive
same,outcome,[6],inactive
same,outcome,[7],inactive
same,outcome,[8],inactive
same,outcome,[9],inactive
same,outcome,[10],inactive
same,outcome,[11],inactive
same,outcome,[12],inactive
same,outcome,[13],inactive
same,outcome,[14],inactive
same,outcome,[15],inactive
same,outcome,[16],inactive
C=CCCCCCCCCCCCC,AC50,[1],69.9 µM (active)
same,outcome,[2],inactive
same,AC50,[3],52.7 µM (active)
same,outcome,[4],inactive
same,outcome,[5],inactive
same,outcome,[6],inactive
same,AC50,[17],99.4 µM (active)
same,outcome,[7],inactive
same,AC50,[8],87.6 µM (active)
same,outcome,[9],inactive
same,outcome,[10],inactive
same,outcome,[11],inactive
same,AC50,[12],99 µM (active)
same,AC50,[13],98.5 µM (active)
same,outcome,[14],inactive
same,outcome,[15],inactive
same,outcome,[16],inactive
C#CC(O)C(CC)CCCC (configuration not stated),outcome,[1],inactive
same,outcome,[2],inactive
same,outcome,[3],inactive
same,outcome,[4],inactive
same,outcome,[5],inactive
same,outcome,[6],inactive
same,outcome,[7],inactive
same,outcome,[8],inactive
same,outcome,[9],inactive
same,outcome,[10],inactive
same,outcome,[11],inactive
same,outcome,[12],inactive
same,outcome,[13],inactive
same,outcome,[14],inactive
same,outcome,[15],inactive
same,outcome,[16],inactive
CCCCC(CC)COC(=O)CCCCCCCC(=O)OCC(CC)CCCC (configuration not stated),outcome,[1],inactive
same,outcome,[2],inactive
same,outcome,[3],inactive
same,outcome,[4],inactive
same,outcome,[5],inactive
same,outcome,[6],inactive
same,outcome,[17],inactive
same,outcome,[7],inactive
same,outcome,[8],inactive
same,outcome,[9],inactive
same,outcome,[10],inactive
same,outcome,[11],inactive
same,outcome,[12],inactive
same,outcome,[13],inactive
same,outcome,[14],inactive
same,outcome,[15],inactive
same,outcome,[16],inactive
Cn1cnc2c1c(=O)[nH]c(=O)n2C,outcome,[1],inactive
same,outcome,[2],inactive
same,outcome,[3],inactive
same,outcome,[4],inactive
same,outcome,[5],inactive
same,outcome,[6],inactive
same,outcome,[7],inactive
same,outcome,[8],inactive
same,outcome,[18],inactive
same,outcome,[9],inactive
same,outcome,[10],inactive
same,outcome,[11],inactive
same,outcome,[12],inactive
same,outcome,[13],inactive
same,outcome,[14],inactive
same,outcome,[15],inactive
same,outcome,[16],inactive
NC1CCCCC1,outcome,[1],inactive
same,outcome,[2],inactive
same,outcome,[3],inactive
same,outcome,[4],inactive
same,outcome,[5],inactive
same,outcome,[6],inactive
same,outcome,[7],inactive
same,outcome,[8],inactive
same,outcome,[9],inactive
same,outcome,[10],inactive
same,outcome,[11],inactive
same,outcome,[12],inactive
same,outcome,[13],inactive
same,outcome,[14],inactive
same,outcome,[15],inactive
same,outcome,[16],inactive
CCCCCCCCCC[N+](C)(C)[O-],outcome,[1],inactive
same,outcome,[2],inactive
same,AC50,[3],109 µM (active)
same,outcome,[4],inactive
same,outcome,[5],inactive
same,outcome,[6],inactive
same,outcome,[17],inactive
same,outcome,[7],inactive
same,AC50,[8],140 µM (active)
same,AC50,[9],169 µM (active)
same,AC50,[10],75 µM (active)
same,outcome,[11],inactive
same,outcome,[12],inactive
same,outcome,[13],inactive
same,outcome,[14],inactive
same,outcome,[15],inactive
same,outcome,[16],inactive
C/C=C/c1ccc(OC)cc1,outcome,[1],inactive
same,outcome,[2],inactive
same,outcome,[3],inactive
same,outcome,[4],inactive
same,outcome,[5],inactive
same,outcome,[6],inactive
same,outcome,[7],inactive
same,outcome,[8],inactive
same,outcome,[9],inactive
same,outcome,[10],inactive
same,outcome,[11],inactive
same,outcome,[12],inactive
same,outcome,[13],inactive
same,outcome,[14],inactive
same,outcome,[15],inactive
same,outcome,[16],inactive
